# Among all 47,000 compounds or so, about 95 (0.2%) were called active. Rule as the data show it: active = inhibition above about 30%; inactive = the rest. The list comes from a sample in which actives are over-represented; it also holds similar structures and randomly drawn compounds.
# Biological target: Ubiquitin carboxyl-terminal hydrolase isozyme L1 (Homo sapiens) (UniProt P09936)
# Experiment: blocks human UCHL1 ubiquitin-rhodamine cleavage (AID 1645859)
# Conditions: purified UCHL1, Ub-rhodamine cleavage fluorescence; at 20 µM; active compounds read high
# Chain of Ubiquitin carboxyl-terminal hydrolase isozyme L1 (Homo sapiens) (P09936 whole entry, looked up): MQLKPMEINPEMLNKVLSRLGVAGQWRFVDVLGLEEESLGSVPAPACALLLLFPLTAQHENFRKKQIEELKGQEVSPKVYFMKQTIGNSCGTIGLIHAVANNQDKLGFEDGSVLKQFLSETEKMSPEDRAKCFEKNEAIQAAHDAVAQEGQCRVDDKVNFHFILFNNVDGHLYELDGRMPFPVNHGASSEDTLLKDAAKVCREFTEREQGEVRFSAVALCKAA
row,Structure (SMILES),inhibition
1,O=C(C1CCC1)N1CCN2C(=O)c3ccccc3[C@H]2C1,-4.57% (inactive)
2,Cc1cnn(CC2CCCN2Cc2nc(-c3ccco3)no2)c1 (stereo not drawn),-8.36% (inactive)
3,Cc1cc(C)c2c(C)c(C(=O)NCc3csc(C)n3)oc2c1,-0.0316% (inactive)
4,Cc1cccc(-c2nccnc2C2CCCN(C(=O)c3cnccn3)C2)c1 (stereo not drawn),5.49% (inactive)
5,COc1ccc(NC(=O)C2=C(C)Nc3ncnn3C2c2cccc(OCc3ccc(F)cc3)c2)c(OC)c1 (stereo not drawn),4.6% (inactive)
6,COc1ccc(N2C(=O)c3ccccc3NC2c2ccc(OCC(N)=O)cc2)cc1 (stereo not drawn),3.76% (inactive)
7,Cc1cccc(CNC(=O)C2CCCN(S(=O)(=O)Cc3ccc(F)cc3)C2)c1 (stereo not drawn),3.47% (inactive)
8,COc1ccc(OC)c(NC(=O)[C@H]2C[C@H](C)N[C@]23C(=O)Nc2c(Cl)cc(C)cc23)c1,-6.13% (inactive)
9,Cc1cc(C)c(NC(=O)CCN2C(=O)c3cccnc3Sc3ccccc32)c(C)c1,-0.793% (inactive)
10,O=C1NC[C@@H](Cc2ccccc2)NC(=O)C2(C/C=C/COc3ccccc31)CCNCC2,2.07% (inactive)
11,CC(C)[C@H](NC(=O)[C@@H]1Cc2c([nH]c3ccccc23)C2c3ccccc3C(=O)N21)C(=O)NCCc1ccccc1 (stereo partly drawn),0.101% (inactive)
12,Cc1nc(C2CCN(C(=O)C(C)(C)C)CC2)cc(N2C(=O)OCC2C(C)C)n1 (stereo not drawn),-3.66% (inactive)
13,CNC(=O)C1(C)CN(C(=O)c2ccc3ncccc3c2)CCO1 (stereo not drawn),-0.883% (inactive)
14,COc1ccc(NC(=O)CN(C)C(=O)c2ccc3c(c2)nnn3C)cc1,2.41% (inactive)
15,CC(=O)c1cccc(NC(=O)CCN(c2cc(C)cc(C)c2)S(=O)(=O)c2ccc(Cl)cc2)c1,5.56% (inactive)
16,O=C1CC2(C(=O)Nc3ccccc32)c2cnn(-c3ccccc3Cl)c2N1 (stereo not drawn),-0.024% (inactive)
17,CCCN1CCC(Nc2ncnc3scc(-c4ccccc4)c23)CC1,-1.59% (inactive)
18,COC(=O)C(C(C)C)N1CCc2c(C)nc3cc(C#N)nn3c21 (stereo not drawn),-5.64% (inactive)
19,Cn1cccc1/C(C#N)=C\c1ccc2c(c1)OCO2,12.5% (inactive)
20,CNc1cncc(C2CCCN2S(=O)(=O)N2CCCC2)n1 (stereo not drawn),1.24% (inactive)
21,c1ccc2c(c1)NCCC(c1ccc3c(c1)OCO3)N2 (stereo not drawn),-0.387% (inactive)
22,CCN1CCN(c2ncc(C(=O)Nc3ccc(F)cc3)c(C)n2)CC1,-0.515% (inactive)

row,Structure (SMILES),inhibition
1,Cc1ccccc1Cn1cc(/C=C2/C(=N)N3N=C(COc4ccccc4)SC3=NC2=O)c2ccccc21,-1.05% (inactive)
2,COc1ccc(C(=O)N2CCCC(c3ccnc(=O)[nH]3)C2)cn1 (stereo not drawn),-1.26% (inactive)
3,O=C(N[C@@H]1CN(Cc2nccs2)[C@@H]2COC[C@@H]21)C1CCC1,-3.31% (inactive)
4,Cc1sc2ncn(CC(=O)N3c4ccccc4CC3C)c(=O)c2c1C (stereo not drawn),-2.03% (inactive)
5,Cc1ccc(CNc2nc3nc(CN4CCc5ccccc5C4)cc(=O)n3[nH]2)cc1,-0.288% (inactive)
6,CCn1c(=O)c2ccccc2n(Cc2nc(-c3ccc(C)cc3)no2)c1=O,-1.69% (inactive)
7,CCOC(=O)C1=C(COc2ccccc2C#N)NC(=O)NC1C (stereo not drawn),-3.02% (inactive)
8,CC(C(=O)Nc1ccccc1F)C1CCN(C(=O)Nc2ccccc2)CC1 (stereo not drawn),0.962% (inactive)
9,CCc1cccc(NS(=O)(=O)c2ccc3c(c2)C(C)(C)C(=O)N3)c1,4.05% (inactive)
10,COc1cccc(C(=O)NC2CC(=O)N(c3ccc(F)cc3)C2)c1OC (stereo not drawn),0.016% (inactive)
11,CS(=O)(=O)N1CCn2c(nnc2-c2cncc(Br)c2)C1,1.7% (inactive)
12,O=C(CCc1ccncc1)N(Cc1ccc2c(c1)OCO2)C1CCCCC1,-0.303% (inactive)
13,Cc1cc(F)ccc1NC(=O)c1cc(C2CC2)n2nccc2n1,1.97% (inactive)
14,Cc1ccc(C(=O)N2CCc3cc(-c4csc(NC(=O)CNc5ccccc5)n4)ccc32)cc1,-0.728% (inactive)
15,O=C(Cn1cnc(S(=O)(=O)N2CCc3ccccc32)c1)Nc1ccc2c(c1)OCO2,-7.24% (inactive)
16,Fc1ccccc1Cn1c(COc2ccccc2)nc2ccccc21,8.93% (inactive)
17,O=C(CN1C(=O)C2CCCC2=Nc2ccccc21)Nc1ccc(F)cc1F (stereo not drawn),2.04% (inactive)
18,Cc1nc2c(c(=O)[nH]1)C(c1ccc(OCc3ccccc3F)cc1)CC(=O)N2 (stereo not drawn),-1.23% (inactive)
19,CN(C)c1ncc(CN2CCN(C)C(c3ccccc3)C2)cn1 (stereo not drawn),-0.428% (inactive)
20,O=c1ccc(S(=O)(=O)N2CCCCCC2)cn1Cc1ccccc1,-3.73% (inactive)
21,Cc1nc(N(C)Cc2ccccc2)c2c3c(sc2n1)CCCC3,-6.54% (inactive)
22,O=C(NC1CC1)c1cn(-c2cc(-c3nc(C4CC4)no3)ccn2)cn1,2.22% (inactive)

row,Structure (SMILES),inhibition
1,O=C1OCC2=C1C(c1ccccc1)CC(=O)N2c1cccc(F)c1 (stereo not drawn),-0.0471% (inactive)
2,CN(C)S(=O)(=O)N1C[C@H](OCc2ccccn2)[C@H]2OCCC[C@H]21,-1.03% (inactive)
3,CNC(=O)C1Cc2ccccc2N1S(=O)(=O)c1cccnc1 (stereo not drawn),-8.34% (inactive)
4,C/C=C(\C)C(=O)O[C@@H]1C[C@@]2(C)CC[C@H](C(C)C)[C@@]2(O)CC[C@@]1(C)O,-2.54% (inactive)
5,Cc1nnc(OCC(=O)Nc2ccc(OC(F)(F)F)cc2)c2ccccc12,8.69% (inactive)
6,COc1ccc(NC(=O)c2cccn3c(-c4ccc(F)cc4)nnc23)c(OC)c1,-7.15% (inactive)
7,Cc1ccc(-n2cc(-c3noc(C(=O)Nc4ccc(F)cc4C)n3)nn2)cc1,38.3% (active)
8,O=C(c1cn(-c2cc(-c3nc(C4CC4)no3)ccn2)cn1)N1CCCCCC1,-3.62% (inactive)
9,CC(CC(=O)N1CCc2ccccc2C1)S(=O)(=O)c1ccc2c(c1)NC(=O)CCS2 (stereo not drawn),-1.85% (inactive)
10,C=C1CCC2[C@](C)(CCC[C@]2(C)C(=O)OC)[C@H]1CCc1ccoc1/C=C/C(=O)O (stereo partly drawn),9.97% (inactive)
11,O=C1CN(C(=O)c2ccc(Cl)o2)c2ccccc2N1,-5.13% (inactive)
12,COCC(=O)N1CCCC2(COCCN(CCN(C)C)C2)C1 (stereo not drawn),0.844% (inactive)
13,CC(C)c1cc(N2CCCCC2)nc(-c2ccccn2)n1,-3.77% (inactive)
14,c1cc(N2CCCCCC2)ncc1-c1noc(CN2CCCC2)n1,0.394% (inactive)
15,CCc1cnc(N2CCC3(CC2)CC(Oc2cccnc2)C3)nc1,-4.29% (inactive)
16,Cc1ccccc1NC(=O)Cc1csc2nc(-c3ccc(F)cc3)cn12,6.49% (inactive)
17,O=C(Cn1c(=O)n(Cc2cccs2)c(=O)c2cc(Cl)ccc21)NCC1CCCO1 (stereo not drawn),0.727% (inactive)
18,Cc1cc(NC(=O)c2ccc(C(=O)N(C3CCCCC3)C3CCCCC3)cc2)cc(C)c1O,4.77% (inactive)
19,CC(=O)OC(C)[C@]12C=C(C)[C@H]3[C@H](C)[C@@H](O[C@H]4CC[C@@H](O)[C@@H](C)O4)C4=CC(=O)C=C(N1C(=O)[C@@](C)(O)C2=O)[C@]43O (stereo partly drawn),-4.12% (inactive)
20,O=C1C2Cc3c([nH]c4ccccc34)C(c3ccccc3)N2C(=O)CN1C1CCCCC1 (stereo not drawn),5.95% (inactive)
21,CCc1nc(SCC(=O)Nc2cccc(OC)c2)c2c(=O)n(C)c(=O)n(C)c2n1,-0.222% (inactive)
22,Cc1nc(C2CCCN2C(=O)c2ccccn2)nc2c1CCCN2Cc1ccccn1 (stereo not drawn),-7.02% (inactive)

row,Structure (SMILES),inhibition
1,COc1ccc(C)cc1NC(=O)NC1(c2nc(C)no2)CCCCC1,-4.28% (inactive)
2,O=C(Nc1cccc(-c2cccc(F)c2)c1)C1CCN(Cc2cccc3c2OCO3)CC1,6.73% (inactive)
3,Cc1nnc2ccc(-c3ccc(NC(=O)c4ccc(Br)o4)cc3)nn12,7.55% (inactive)
4,Cc1ccc(CN2C[C@H]3C[C@H](C(=O)NC(C)C)[C@@H](C2)O3)o1,2.08% (inactive)
5,Cc1ccccc1CN1C(=O)N(c2cccc(F)c2)c2ncccc2S1(=O)=O,3.52% (inactive)
6,O=C(O)C1CCCN1Cc1c(-c2cccs2)nc2ccccn12 (stereo not drawn),-7.21% (inactive)
7,CCOC(=O)c1noc2ncnc(Nc3ccc4c(c3)OCCO4)c12,2.47% (inactive)
8,FC(F)(F)c1ccc(-c2nnc(SCCOc3ccccc3)o2)cc1,11.1% (inactive)
9,O=C(c1cc2occc2c(Nc2ccc(F)cc2)n1)N1CCN(C(=O)c2ccco2)CC1,3.68% (inactive)
10,CCCOc1ccnc2c1c(=O)n(CC(=O)NC1CCCC1)c(=O)n2C,-3.9% (inactive)
11,Cc1cc(N(C)C)nc(N2CCN(S(=O)(=O)c3ccc(-c4ccccc4)cc3)CC2)n1,1.74% (inactive)
12,COc1cc(C2CC(=O)Nc3cc4c(cc32)OCO4)ccc1O (stereo not drawn),-1.12% (inactive)
13,O=C1CN2CC(c3ccccc3S2(=O)=O)N1Cc1ccccc1 (stereo not drawn),-1.24% (inactive)
14,Cc1ccc(C)c(S(=O)(=O)NCC(c2ccc3c(c2)CCN3C)N2CCCC2)c1 (stereo not drawn),-2.82% (inactive)
15,COc1ccc(C(NC(=O)CN(C)Cc2ccc3c(c2)OCO3)c2ccccc2)cc1 (stereo not drawn),6.51% (inactive)
16,O=c1c2ccccc2c(-c2nc(-c3ccncc3)no2)cn1-c1ccc(F)cc1,3.33% (inactive)
17,Cc1nn(CCC(=O)Nc2ccccc2F)c(C)c1S(=O)(=O)N1CCOCC1,-2.99% (inactive)
18,Cc1ccc(CNC(=O)c2cc(=O)nc3sc(N4CCCC(C)C4)nn23)cc1 (stereo not drawn),0.655% (inactive)
19,Cc1nnc(-c2c(C)[nH]c(C)c2S(=O)(=O)NCc2ccccc2)o1,-1.69% (inactive)
20,CC1CCN(C(=O)Cn2c(=O)n(Cc3ccccc3)c(=O)c3cc(Cl)ccc32)CC1,3.62% (inactive)
21,Cc1ccc(C)c(NC(=O)C(Sc2nnc(-c3ccccc3)n2C)c2ccccc2)c1 (stereo not drawn),0.846% (inactive)
22,COc1ccc(C2c3cccn3CCN2C(=O)Nc2cccs2)cc1 (stereo not drawn),-66.3% (inactive)

# — PubChem BioAssay AID1645859 (Buhrlage Lab, Dana-Farber Cancer Institute and Novartis …, 2021)
